# Screening data as filed in PubChem.
# GAA inh: alpha-glucosidase (human) inhibition; P10253; purified human GAA, 4-MU-alpha-glucoside fluorescence; Potency, µM (highest dose often 76.9 µM), for inactives: at the top dose activity change, negative = inhibition, most hits filed as inhibitors; hit rate 0.005% among 200,000;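 further: potency means the concentration at half of the fitted maximal effect; plate controls were uninhibited enzyme wells for no effect and no-enzyme background for full effect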
#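 Human alpha-glucosidase, 4 nM, pre-mixed with test compounds before 400 uM 4-methylumbelliferyl substrate; 20 min room temperature at pH 5.0. Fluorescence read after pH 10 stop; AC50 values from Hill-equation fits.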
# aGal spleen mod: alpha-galactosidase A (human) modulation; hit rate 0.008% among 240,000; human spleen homogenate, 4MU-alpha-Gal fluorescence, 40 min; P06280; AID 2107; Potency, µM (highest dose often 80 µM), inactives show at the highest dose activity change, negative = inhibition, usual class: inhibitors;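 further: potency means the concentration at half of the fitted maximal effect; 0% = enzyme with vehicle and -100% = no enzyme basal signal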
#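 qHTS titration in buffer at pH 5.0. Alpha-galactosidase activity in spleen homogenate was measured via 4-methylumbelliferone release from 1 mM fluorogenic substrate after 40 min at 37C and a pH 10 stop. AC50 came from Hill fits of control-normalized data.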
# aGlu spleen mod: inhibits or activates alpha-glucosidase in human spleen homogenate; P10253; Potency, µM (doses to about 79.9 µM), for inactives: at the top dose activity change, negative = inhibition, actives largely listed as inhibitors; hit rate 0.006% among 240,000; human spleen homogenate, 4-MU-alpha-glucoside fluorescence;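 further: potency means the concentration at half of the fitted maximal effect; 0% = enzyme with vehicle and -100% = no enzyme basal signal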
#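 AC50 values come from Hill-equation fits of concentration-response data, normalized to no-enzyme and full-activity controls. Enzyme source: 1 ug human spleen homogenate; 1 mM fluorogenic 4-MU glucoside, pH 5.0 citrate buffer, 37 C, 40 min.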
# GAA glycogen mod: alters human alpha-glucosidase cleavage of glycogen | P10253 | recombinant GAA, glycogen substrate, Amplex Red glucose oxidase fluorescence | Potency, µM (doses to about 76.4 µM), for the others: at the highest dose activity change, negative = inhibition, hits mostly inhibitors | hit rate 0.38% among 300,000;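 further: potency means the concentration at half of the fitted maximal effect; 0% = full enzyme reaction and -100% = no-enzyme basal signal; the screen sought inhibitors and activators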
#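 Recombinant human enzyme (4 nM); glycogen substrate; 37 C, 40 min, pH 5.0. Readout: coupled glucose oxidase/Amplex Red fluorescence.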
# GLA inh pH 4.5: alpha-galactosidase A (human) inhibition, pH 4.5; P06280; purified enzyme, 4-MU-alpha-Gal fluorescence, pH 4.5; activity change, negative = inhibition, % at 105 µM; 230,000 tested, under 10 active;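 further: 0% = full activity with enzyme and -100% = basal without enzyme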
# Target sequence (P06280 whole entry, looked up): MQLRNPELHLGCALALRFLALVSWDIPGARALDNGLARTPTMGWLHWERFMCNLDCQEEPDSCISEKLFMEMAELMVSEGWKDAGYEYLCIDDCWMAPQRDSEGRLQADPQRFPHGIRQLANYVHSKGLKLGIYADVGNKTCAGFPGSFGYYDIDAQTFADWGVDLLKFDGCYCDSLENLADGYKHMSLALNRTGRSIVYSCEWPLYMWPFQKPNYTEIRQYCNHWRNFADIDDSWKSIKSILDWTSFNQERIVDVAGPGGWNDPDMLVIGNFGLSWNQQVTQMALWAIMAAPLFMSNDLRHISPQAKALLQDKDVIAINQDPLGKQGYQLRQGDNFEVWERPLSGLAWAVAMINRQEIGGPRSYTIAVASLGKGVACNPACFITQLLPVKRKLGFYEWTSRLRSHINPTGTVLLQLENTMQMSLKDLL
# N370S GC: N370S glucocerebrosidase modulation, Gaucher chaperone candidate | P04062 | N370S GC spleen homogenate, 4MU-glucoside fluorescence | Potency, µM (top dose mostly 59.4 µM), inactives show at the highest dose activity change, negative = inhibition, most hits filed as inhibitors | hit rate 0.092% among 330,000 | AID 2101;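 further: potency means the concentration at half of the fitted maximal effect; 0% = full enzyme activity and -100% = no enzyme basal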
# Numbers without * were called inactive; ? = inconclusive; · = not tested or not shown; [ ] = remark or other dose. This is a sample that favours compounds with a hit; in the whole collection about 0.43% have one here. The call rests on the fitted dose curve; in most records, active means well fitted curve in the direction sought with a large enough effect; inconclusive means small, poorly fitted or top-dose-only effect, or another doubt; inactive means no such curve, though single readings can be large; an effect the other way counts as inactive or inconclusive.
SMILES,GAA inh,aGal spleen mod,aGlu spleen mod,GAA glycogen mod,GLA inh pH 4.5,N370S GC
CCCN(C(=O)c1cc(S(=O)(=O)N2CCc3ccccc32)cn1C)c1ccc(OCC)cc1,·,·,·,13.8%[76.3 µM],·,·
Oc1ccc2ccccc2c1C1Nc2cccc3cccc(c23)N1,-3.6%,1.5%,-0.9%,10µM*,1.7,-22.4%
CCOc1ccc(Cc2n[nH]c(=S)n2N)cc1,3.5%,-0.6%,-4.0%,4.0%,12.3,0.3%
CCN(CC)c1ccc(-c2nc3cnccn3c2NC2CCCC2)cc1,2.9%,12.4%,-6.6%,9.92µM*,-25.1,10.0%
Cc1nn(-c2ccccc2)c2[nH]c(=O)c(CNc3ccc(N4CCOCC4)cc3)cc12,4.7%,2.6%,-4.6%,19.8µM*,2.9,-7.7%
Cc1cc(C)nc(NNC2=CC(=[N+]3CCCC3)CCC2)n1,-0.9%,4.7%,3.6%,2.24µM*,0.7,1.1%
CC(=O)Nc1ccc2c(c1)OCO2,-2.5%,7.1%,10.4%,-13.7%,0.0,-8.3%
CCC[C@H](NC(C)=O)C(=O)N[C@H]1CC(=O)ONCCCC[C@@H](C(N)=O)NC(=O)[C@H](Cc2c[nH]c3ccccc23)NC(=O)[C@H](CCCN=C(N)N)NC(=O)[C@@H](Cc2ccc3ccccc3c2)NC(=O)[C@H](Cc2cnc[nH]2)NC1=O,·,-1.4%,0.2%,·,·,-1.0%
NC(N)=NCCC[C@H](N)C(=O)N1CCC[C@H]1C(=O)N1CCC[C@H]1C(=O)NCC(=O)N[C@@H](Cc1ccccc1)C(=O)N[C@@H](CO)C(=O)N1CCC[C@H]1C(=O)N[C@@H](Cc1ccccc1)C(=O)O,·,2.2%,-0.7%,·,·,-2.6%
Cc1cc(=O)oc2c(N)c(O)ccc12,-0.9%,-23.6%,6.5%,10µM*,-0.9,-10.9%
CCC(C)(C)n1nnnc1C(c1ccc2ncccc2c1)N1CCN(c2nc3ccccc3s2)CC1 (centres undefined),?,-8.9%,-11.6%,-1.0%,-13.2,-0.5%
CCOC(=O)/C(=N\Nc1ccc(OC)cc1)c1csc(Nc2ccccc2)n1,-2.9%,-0.3%,-5.8%,25.1µM*,-0.2,·
Cc1cc(NC(=O)CCS(=O)(=O)c2ccc3c(c2)NC(=O)C(C)S3)ccc1Br (centres undefined),·,·,·,·,·,8.91µM*
CN(C)c1ccc(N/C=C/C(=O)c2ccccc2)cc1,-13.5%,-14.3%,4.8%,14.1µM*,3.4,-8.8%
Cc1ccc(C)c(NNC(N)=S)c1,-5.5%,-0.9%,-3.7%,9.92µM*,-3.5,1.9%
CC(=O)c1ccc(N2CCOCC2)cc1O,·,-3.2%,2.0%,·,·,-0.1%
Cc1ccccc1Nc1c(N)c(=O)oc2ccccc12,3.0%,-1.7%,-3.8%,17.8µM*,-7.3,-3.1%
CC(C)Cn1cc(C(=O)N2CCN(c3cccc(Cl)c3)CC2)c2c3ccccc3n(C)c2c1=O,·,·,·,-2.4%[76.3 µM],·,·
COc1ccc2c(c1)c(/C=N/Nc1nc3ccccc3[nH]1)c(C)n2C,?,-5.4%,-7.0%,28.2µM*,-15.6,?
COC(=O)C1=C(C(=O)OC)[C@@H]2N(Cc3ccccc3)c3ccccc3[C@@]23C[C@@H](C(=O)OC)N(S(=O)(=O)c2ccc4c(c2)OCCN4C)C3=N1,·,-9.8%[17.5 µM],-8.8%[17.4 µM],·,5.2,9.9%[12.8 µM]
O=C(N/N=C1/C[C@@H](O)[C@@H](O)[C@@H]2[C@@H]3C(=O)N(C4CCCCC4)C(=O)[C@H]3CC[C@@H]12)OCc1ccccc1,·,-4.2%[17.5 µM],0.1%[17.4 µM],·,·,0.6%[12.8 µM]
O=C(c1ccc2ncsc2c1)N1CCN(c2ccccc2Cl)CC1,4.7%,3.4%,4.0%,-8.9%,?,-11.0%
COc1ccc(-c2nc(C#N)c(NCC3CCCO3)o2)cc1 (centres undefined),-8.2%,-18.1%,-15.9%,28.2µM*,0.8,0.0%
C/C(=C\C(=O)c1cccnc1)Nc1ccc(O)cc1,-10.6%,-5.5%,-12.3%,14µM*,-15.1,-26.5%
OC(COC(c1ccccc1)c1ccccc1)CN1CCc2ccccc2C1 (centres undefined),-8.7%,-3.1%,-1.0%,-6.5%,-3.4,-22.8%
SMILES,GAA inh,aGal spleen mod,aGlu spleen mod,GAA glycogen mod,GLA inh pH 4.5,N370S GC
CC(C)C1Nc2c(O)cc(Cl)c([N+](=O)[O-])c2C2C=CCC21 (centres undefined),14.7%,-12.1%,-2.0%,14µM*,-3.5,-17.5%
COc1ccc(S(=O)(=O)Nc2ccc(O)c3ccccc23)cc1,5.3%,-3.9%,5.6%,9.92µM*,-6.2,1.2%
CC(C)c1ccc(CNc2ccc(N3CCOCC3)cc2)cc1,-5.9%,-12.6%,-14.6%,28µM*,-19.6,-11.1%
CC(=O)N[C@H]1CSSC[C@@H](C(=O)N2CCC[C@H]2C(=O)N2CCC[C@H]2C(=O)N[C@@H](CCCCN)C(=O)N[C@@H](CC(=O)O)C(N)=O)NC(=O)CNC(=O)[C@H](Cc2c[nH]c3ccccc23)NC(=O)[C@H](CCCNC(=N)N)NC(=O)[C@@H](Cc2ccc3ccccc3c2)NC(=O)[C@H](Cc2cnc[nH]2)NC(=O)[C@H](CCC(=O)O)NC1=O,·,-8.5%,0.0%,·,·,-1.7%
O=c1cc(-c2ccc(C3CCCCC3)cc2)[nH][nH]1,-3.5%,13.6%,8.9%,15.8µM*,0.1,6.7%
CC1=NNC(=O)C1CC(=O)N/N=C/C(Br)=C/c1ccccc1 (centres undefined),·,13.6%,11.9%,?,0.5,-2.6%
CCCCNC(=O)NS(=O)(=O)c1ccc(C(=O)O)cc1,·,-11.7%,0.5%,·,·,-7.4%
Cc1ccc(C(=O)NNc2cc(N3CCCC3)nc(N3CCCC3)n2)cc1,5.5%,10.9%,-0.1%,28.2µM*,6.4,-1.4%
Cc1cccc(CNc2ccnc(-c3ccccc3C(F)(F)F)n2)c1,·,4.3%,-12.4%,·,·,14.1µM*
Cc1cccc(S(=O)Cc2ccc(C(=O)NC3CCCCCC3)o2)c1 (centres undefined),·,·,·,8.3%[76.3 µM],·,·
CCc1cccc(N(C)C(N)=Nc2cccc3ccccc23)c1,·,9.7%,-9.0%,-3.4%,-4.2,12.6µM*
CC(N)(Cc1ccc(O)c(O)c1)C(=O)O (centres undefined),·,-24.6%,-4.7%,·,-10.0,-1.0%
O=C1CCCC=C1[C@H](CCc1ccccc1)OC(=O)c1ccc(Br)cc1,·,4.8%[17.5 µM],-1.7%[17.4 µM],·,·,5.9%[12.8 µM]
O=C(CN1CC(=O)Oc2ccccc21)OCC(=O)c1cccc(Br)c1,5.4%,11.6%,-3.1%,8.84µM*,2.2,-18.3%
CN1CCN(S(=O)(=O)c2cccc(C(=O)Nc3sc4c(c3-c3nc5ccccc5[nH]3)CCCC4)c2)CC1,-1.9%,-12.0%,-10.5%,-3.4%,-0.6,11.2µM*
Cc1ccccc1CNC(=O)C1CCCN(c2nnc(-n3c(C)ccc3C)s2)C1 (centres undefined),·,·,·,-11.0%[76.3 µM],·,·
CC(C)C(N)C(=O)O (centres undefined),·,-2.8%,-7.4%,·,·,-4.7%
COc1cccc(CNc2ncc(Br)cc2Br)c1O,-5.4%,6.9%,-1.2%,24.9µM*,-8.3,12.6%
COc1ccc(S(=O)(=O)Nc2c(C(=O)O)[nH]c3ccccc23)c(OC)c1,-0.5%,9.6%,4.4%,3.52µM*,-19.0,-6.0%
O=C(c1ccco1)N1CCC2(CC1)CCN(c1ccccc1)CC2,·,17.8%,5.7%,·,·,-16.0%
CN1c2ccccc2C(C)(C)[C@]12C=Cc1cc(O)ccc1O2,-4.5%,-4.2%,-5.9%,7.88µM*,-3.3,-22.3%
